About 6,400 (1.6%) of roughly 410,000 compounds were called active. Roughly 20% stayed inconclusive and do not appear here. The list comes from a sample in which actives are over-represented; it also holds similar structures and randomly drawn compounds. Values without a mark were called inactive. The call rests on the fitted dose curve; in most records, active means well fitted inhibition curve with a large enough effect; inconclusive means small, poorly fitted or top-dose-only effect; inactive means no such curve, though single readings can be large or run the other way.
biological target: Glucagon-like peptide 1 receptor (Homo sapiens) (UniProt P43220); test: qHTS of GLP-1 Receptor Inverse Agonists (Inhibition Mode); conditions: HEK293 GLP-1R CRE-luciferase, luminescence, 24 h, GLP-1R form is constitutively active; series mostly up to 38.3 µM; activity change, negative = inhibition: at the top concentration; further: nearly all actives have a fitted effect of over 55% in size
Excerpt: The overall goal of this project was to develop a novel assay for discovering small molecule ligands for class B1 G protein-coupled receptors (GPCRs). Very few agonists (or inverse agonists in inhibition mode) with generally weak activity for this entire group of physiologically important receptors are known to date. To establish proof-of-principle that this critical bottleneck can be overcome with a suitable screening approach, our studies focused on the class B1 receptor for glucagon-like peptide-1 (GLP-1R), a potential therapeutic target for diabetes and neurodegenerative disease. The assay was developed using a cell-based functional readout. Toward this goal, stably transfected HEK293 cell clones were established that co-express (i) a cAMP-responsive luciferase reporter gene, and (ii) constitutively active GLP-1R that upon ligand interaction inhibit (inverse agonists) the luciferase activity. In addition, two control cell lines were developed: (i) one that express only the cAMP-responsive reporter gene to enable initial exclusion of GLP-1R independent effects of candidate probes; and (ii) one with the reported gene cloned with another constitutively active orphan receptor GPR119 to enable exclusion of GLP-1R independent inhibitor effects of candidate inverse agonists. To that end, this assay was optimized for 1536-well format and screened against the MLSMR. […] NIH Molecular Libraries Probe Production Network [MLPCN] NIH Chemical Genomics Center [NCGC] Grant: NS064851 PI Name: Martin Beinborn, Tufts Medical Center
Six ul of cell suspension (200 cells/uL in DMEM + 10% Nu serum + 1% pen-strep) is dispensed in a white solid 1536-well plate. The plates are incubated for 12 hours at 37 deg C at 5% CO2 followed by addition of 23 nL compounds. After 24 hr incubation at 37 deg C and 5% CO2, 3 uL of luciferase assay detection reagent is added. A luminescence read is obtained on the PerkinElmer Viewlux after 12 min incubation at room temperature.
On the % scale 0 is the no-effect control and ±100 the full control effect; potency means the concentration at half of the fitted maximal effect.

Glucagon-like peptide 1 receptor (Homo sapiens), sequence (P43220 whole entry, looked up): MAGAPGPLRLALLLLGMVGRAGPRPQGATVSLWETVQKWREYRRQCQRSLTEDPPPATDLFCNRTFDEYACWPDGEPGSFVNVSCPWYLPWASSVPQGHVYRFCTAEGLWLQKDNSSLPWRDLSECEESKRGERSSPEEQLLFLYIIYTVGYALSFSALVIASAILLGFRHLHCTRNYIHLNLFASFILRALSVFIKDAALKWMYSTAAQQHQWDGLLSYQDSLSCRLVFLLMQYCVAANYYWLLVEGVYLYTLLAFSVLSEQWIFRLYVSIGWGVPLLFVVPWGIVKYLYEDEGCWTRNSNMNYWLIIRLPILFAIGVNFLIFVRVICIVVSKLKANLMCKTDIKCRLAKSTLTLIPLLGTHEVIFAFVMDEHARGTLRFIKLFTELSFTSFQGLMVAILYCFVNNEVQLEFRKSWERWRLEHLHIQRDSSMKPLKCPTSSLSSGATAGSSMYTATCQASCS

SMILES	activity change, negative = inhibition	Potency
CCOC(=O)c1c(NC(=O)COC(=O)c2ccc(S(=O)(=O)C(F)F)cc2)sc(C(=O)N(C)C)c1C	12.2%	–
O[C@H]1CN(Cc2cccs2)[C@@H](c2ccc(Cl)cc2)C[C@@H]1n1cc(C2CC2)nn1	1.31%	–
CCCCCOc1ccc(CSC2=NCCN2)cc1[N+](=O)[O-]	–	3.98 µM (active)
COc1ccc(-c2ccc(CN3C(CC(C)C)C(=O)N(Cc4cn(CC5CCCCC5)nn4)CCS3(=O)=O)cc2)cc1 (centres undefined)	–	10 µM (active)
Cc1ccc(NC(=S)N/N=C2/CCCc3c(C)cc(C)cc32)cc1	6.24%	–
Cc1ccccc1CN1C(=O)CSCC1(C)C(=O)Nc1c(C)cccc1C (centres undefined)	8.92%	–
COC(=O)c1ccc(Oc2nc(Nc3ccc(F)cc3)nc(N3CCCC3)n2)cc1	2.41%	–
Cc1cccc(N2CCN(Cc3nc(C4CC4)no3)CC2)n1	-5.11%	–
CCCC(=O)NC(Nc1ccccc1OC)C(Cl)(Cl)Cl (centres undefined)	0%	–
O=C(N/N=C/c1ccc(OC(=O)c2ccccc2Cl)cc1)c1ccc(O)cc1	-23.4%	–
Cc1cccc(C)c1NC(=O)CN1CCN(c2ccc(F)cc2)CC1	2.26%	–
CC1(C(=O)Nc2ccc3c(c2)OCCO3)CN(S(C)(=O)=O)CC(=O)N1Cc1cccc(F)c1 (centres undefined)	6.12%	–
CN(C)c1nc(Nc2ccc(Cl)c(Cl)c2)nc(N(C)C)n1	-36.4%	–
CCC1(CC)Cc2ccccc2-c2nc(CCl)[nH]c(=O)c21	55.9%	–
CC(=O)Nc1ccc2c3c(ccc([N+](=O)[O-])c13)CC2	1.13%	–
CCOC(=O)/C(=N\Nc1ccccc1Cl)N(C)C1CCS(=O)(=O)C1 (centres undefined)	-27.7%	–
Nc1ncnc2c1ncn2[C@@H]1O[C@H](C(=O)N2CCSC2)[C@@H](O)[C@H]1O	0.629%	–
CCOC(=O)CSc1nccc(N(C)C)c1C#N	4.71%	–
CC1(Oc2ccc(Cl)cc2)CCN(Cc2csc3ccccc23)C1 (centres undefined)	-17.5%	–
COc1ccc(NC(=O)CCNC(=O)Cn2cnc3sc4c(c3c2=O)CCCC4)cc1OC	-28%	–
CCCCN1CC(N2CCN(Cc3cccc(C)c3)CC2)CS1(=O)=O (centres undefined)	-22.9%	–
CN(C)CCNC(=O)c1ccc(Cl)c2cc3ccccc3nc12	–	7.08 µM (active)

SMILES	activity change, negative = inhibition	Potency
Cc1ccc(C)c(NS(=O)(=O)c2ccc(OCC(=O)NCc3cccnc3)cc2)c1	-11.7%	–
Oc1ccccc1N1CCN(C(=S)NCc2ccccc2)CC1	–	11.2 µM (active)
CCOc1ccc(Cl)cc1-c1cc(C(=O)NCc2cccs2)[nH]n1	-27.5%	–
COc1ccccc1-n1c(SCC(=O)Nc2ccc(Cl)cc2)nc(O)c(Cc2ccccc2)c1=O	-20.6%	–
Cc1ccc(-c2nc3c(C)cc(Br)cn3c2Cc2ccccc2)cc1	-18.4%	–
CCN([C@H](CO)C(C)C)S(=O)(=O)c1ccccc1Br	-6.5%	–
CC(=O)C[C@@H]1OC[C@H](CO)N1S(=O)(=O)c1ccc(C)cc1	2.54%	–
COc1ccc(N2CCN(C(=O)CCc3nc(-c4ccc(C)cc4)no3)CC2)cc1	-9.69%	–
O=C1c2ccccc2C(=O)C1c1ccccc1F	12.5%	–
CC(C)(C)OC(=O)N[C@H](C(=O)OC(C)(C)C)c1ccc(Br)cc1	–	10 µM (active)
COc1ncnc2c1ncn2CCCNCCN1CCOCC1	6.67%	–
CCN(CC)CCNC(=O)Cn1cnc2sc(C)c(S(=O)(=O)N3CCOCC3)c2c1=O	-21.3%	–
Cc1cccc(C)c1NC(=O)CNC(=O)c1ccc(N2CCOCC2)c([N+](=O)[O-])c1	13.7%	–
CN1CCn2cnc(C(=O)NCC(=O)OC(C)(C)C)c2C1=O	15.6%	–
N#CCSc1ccccc1NC(=O)CN1C(=O)NC(CCc2ccccc2)C1=O (centres undefined)	4.84%	–
CCCNC(=O)C1(C)CCCN(Cc2c(C)nn(-c3ccccc3)c2C)C1 (centres undefined)	-17.1%	–
Cc1ccc(C(=O)N2CCCC2)c(F)c1F	0%	–
COc1ccc(CN2C(=O)C(CC(=O)NCCCCc3ccccc3)CC(C(=O)N3CCOCC3)=C2C)cc1 (centres undefined)	-15.1%	–
Cc1nnsc1C(=O)Nc1cccc(Cl)c1C	1.72%	–
COc1ccc(CSc2nc(N3CCOCC3)c3c(c2C#N)CC(C)(C)OC3)cc1	-7.76%	–
Cc1ccc(Nc2c(-c3ccc(Cl)cc3)nc3sccn23)c(C)c1	–	14.1 µM (active)
CN1c2ccc(C=O)c3c(C=O)ccc(c23)N(C)C1(C)C	–	12.6 µM (active)

SMILES	activity change, negative = inhibition	Potency
CC1(C(=O)NS(=O)(=O)c2ccccc2)CCN1C(=O)c1ccccc1 (centres undefined)	22.7%	–
CCCNC(=O)C1(C)CCN(C(=O)c2ccc(F)cc2Cl)C1 (centres undefined)	11.7%	–
CCc1noc(C)c1C(=O)Oc1ccc(N(C)S(=O)(=O)c2ccc(C)c(C)c2)cc1	–	12.6 µM (active)
COc1cc(NC(=O)C2=C(C)OCCS2)c(Cl)cc1C(=O)NCCCN1CCCC(C)C1 (centres undefined)	16.6%	–
COc1ccc(OC)c(C(O)c2ncc(-c3cccc(C(F)(F)F)c3)[nH]2)c1 (centres undefined)	-14.7%	–
Cc1ccc(NC(=O)Cn2cnc3nc4c(cc3c2=O)CCCC4)cc1Cl	2.73%	–
COc1ccccc1Nc1c2c(nc3ccc(NC(=O)/C=C/c4cc(OC)c(OC)c(OC)c4)cc13)CCCC2	–	3.55 µM (active)
CC(C)Cc1ccc(-c2cc3nc(NCc4cccc(Cl)c4)ccn3n2)cc1	–	2.82 µM (active)
O=C(COc1ccc(S(=O)(=O)Nc2cccc(C(F)(F)F)c2)cc1)N1CCOCC1	-19.7%	–
CCCn1c(=N)c(C(=O)NCc2ccccc2)cc2c(=O)n3cccc(C)c3nc21	2.15%	–
CO[C@@H]1CN(C)C(=O)c2cc(NC(=O)Nc3cc(F)ccc3F)ccc2OC[C@H](C)N(C(=O)c2ccccn2)C[C@@H]1C	12.7%	–
O=C(NCCCN1CCN(c2cccc(Cl)c2)CC1)c1nnc(Cc2ccc(F)cc2Cl)o1	–	12.6 µM (active)
OCC1OC(n2cnc3c(N4CCCC4)ncnc32)C(O)C1O (centres undefined)	3.56%	–
CCOc1ccc(CCNC(=O)COC(=O)c2ccc(C)c(S(=O)(=O)N3CCOCC3)c2)cc1OCC	3.97%	–
O=S1(=O)CCN(Cc2ccccc2)CC1	12.2%	–
CCc1nc2ccc(C(=O)N(C)CCN(C)C)cn2c1N(CC)CCOC	21.2%	–
Cc1ccc(S(=O)(=O)c2c(COC(=O)c3cccc(Cl)c3)c(-c3ccccc3)nn2C)cc1	-8.24%	–
c1ccc(-c2ccc(OCCN3CCOCC3)cc2)cc1	-16.9%	–
S=C(NCc1ccc(Cl)cc1)NC12CC3CC(CC(C3)C1)C2	–	8.91 µM (active)
COCCNc1ncnc2c1ncn2[C@H]1CN(CCN2CCOCC2)C[C@@H](CO)O1	17.3%	–

— PubChem BioAssay AID624417 (National Center for Advancing Translational Sciences (NCATS), 2012)
